Shown are actives, neighbours in structure and some others; about 3% of the full set was active somewhere.
EBV LMP1 NFkB – inhibitors of Epstein-Barr LMP1-induced NF-kappaB reporter | LMP1-induced NF-kappaB luciferase reporter cells, luminescence | inhibition, % at 12.5 µM | hit rate 0.69% among 350,000 | AID 504558; in the data active = inhibition above about 41%;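 also: 0% = neutral control wells and 100% = reference inhibitor control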
MITF TRPM1 HTS – increases MITF-driven TRPM1 promoter luciferase signal | SK-MEL-5 TRPM1-promoter luciferase, 24 h; % of positive control, neutral wells = 0 | activation, % at 12.5 µM | hit rate 0.75% among 300,000 | AID 588334;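 active = mean activation of at least 80% with every replicate also reaching 80%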;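 also: 0% = neutral control wells and 100% = parthenolide positive control wells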
TWEAK Fn14 block – TWEAK-Fn14 signaling inhibition; TWEAK-stimulated Fn14 reporter cells, luciferase luminescence, 8 h; hit rate 2% among 360,000; inhibition, % at 10 µM; in the data active = inhibition above about 50%
TRPM1 prom inh – inhibitors of MITF-driven TRPM1 promoter in melanoma cells. inhibition, % at 12.5 µM. SK-MEL-5 TRPM1 promoter luciferase, 24 h. hit rate 0.83% among 330,000;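 active = mean inhibition across replicates of 60% or more, whatever share of single replicates reaches that level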
LGR2 inh – inhibitors of bursicon-induced Drosophila LGR2 receptor cAMP signaling; HEK293 LGR2, CRE-luciferase, bursicon-stimulated, 4 h; inhibition, % at 9.99 µM; AID 720647; hit rate 0.35% among 380,000;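 active = drop in luminescence signal, shown as inhibition above about 50% in the replicate tests, limit read from the data, passing the limit was not always enough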;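 also: agonist challenge used bursicon conditioned medium at about half maximal strength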
TROY signal inh – blocks TROY-dependent signaling in reporter cells; Q293 LMP1-TROYcd NF-kB luciferase reporter, 4 h; inhibition, % at 10 µM; hit rate 0.98% among 360,000; AID 1347056;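 active = compounds whose plate-normalised and pattern-corrected inhibition of the luciferase reporter signal at the single screening dose is 50% or more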
Starred values were filed as active, the others as inactive; ? = inconclusive; . = no result given.

SMILES | EBV LMP1 NFkB | MITF TRPM1 HTS | TWEAK Fn14 block | TRPM1 prom inh | LGR2 inh | TROY signal inh
Cn1ccc2c(-c3cccc(C=O)c3F)cc3c(c21)C1CCC3C1 (stereo unspecified) | . | . | 50.6* | . | 12.8 | 54.9*
Nc1[nH]c(C(=O)c2ccccc2)c(-c2ccc(Br)cc2)c1C(=O)c1ccc(Br)cc1 | . | . | 90.9* | . | -2.5 | 18.1
O=C(N/N=C/c1cccc2nccnc12)c1ccccc1O | 5.3 | -20.8 | -27.8 | 23.1 | 25.5 | -21.5
CSC(=S)NN=C(C)c1cccc(C)n1 | 5.1 | . | 91.0* | 74.2* | ? | 16.4
O=C(C[C@H]1C=C[C@@H](NC(=O)c2ccncc2)[C@H](CO)O1)NCc1ccncn1 | . | . | . | . | 6.0 | .
O=C1/C(=C/c2ccccc2[N+](=O)[O-])COc2ccccc21 | ? | -82.5 | 93.5* | 84.5* | 91.3* | 33.2
CC(/C=N/n1c(-c2ccc(Cl)cc2)n[nH]c1=S)=C\c1ccco1 | 2.6 | -2.1 | 18.9 | 2.2 | -5.3 | 10.3
CCCC(=O)Nc1ccc2c(c1)C(=O)N(C)C[C@@H](OC)[C@H](C)CN(Cc1ccccc1F)[C@@H](C)CO2 | . | . | . | . | 15.5 | .
CCN1CCN(c2oc(-c3ccc(OC)cc3)nc2C#N)CC1 | -2.4 | -3.8 | -2.1 | 4.2 | . | -17.0
CO[C@H]1CN(C)C(=O)c2cc(NC(=O)NC(C)C)ccc2OC[C@H](C)N(Cc2cncnc2)C[C@@H]1C | . | . | . | . | -5.9 | .
COc1ccc(C(=O)Nc2ccc(N3CCN(C)CC3)cc2)cc1 | -24.1 | 28.2 | 13.7 | -34.2 | -18.8 | -42.3
CN1C(=O)c2cc(NC(=O)C3CCCC3)ccc2OC[C@@H]2O[C@@H](CC(=O)NCC3CC3)CC[C@@H]21 | . | . | . | . | -7.1 | .
CC(=O)c1ccc(NC(=S)Nc2cccc3ccccc23)cc1 | 0.3 | -1.4 | 33.1 | 6.3 | -7.2 | 72.4*
C[C@H]1CN([C@@H](C)CO)C(=O)c2cc(NC(=O)CCC(F)(F)F)ccc2O[C@H]1CN(C)S(=O)(=O)c1cccs1 | . | . | . | . | 5.5 | .
Nc1cccc2nc3ccccc3cc12 | -14.3 | -81.9 | -31.6 | 84.7* | . | -62.0
CSc1nnc(NC(=O)c2ccc3c(c2)OCO3)s1 | 67.8* | -38.3 | 91.8* | 40.6 | 66.7* | 71.1*
CC1(C)C(/C=C/C=C/C=C/C=C2\N(CCCCS(=O)(=O)O)c3ccc4ccccc4c3C2(C)C)=[N+](CCCCS(=O)(=O)[O-])c2ccc3ccccc3c21 | 3.6 | -14.9 | 55.2* | 20.5 | . | 10.0
Cc1nn(C(C)C(=O)N2CCc3ccccc3C2)c(=O)c2cc3occc3n12 (stereo unspecified) | 0.0 | 4.0 | 3.7 | -2.2 | . | 21.6
CO[C@H]1CN(C)C(=O)c2ccc(NC(=O)CC(F)(F)F)cc2OC[C@H](C)N(S(=O)(=O)c2cn(C)cn2)C[C@H]1C | . | . | . | . | 6.8 | .
CCc1ccc(-c2csc(NC(=O)C3=COCCO3)n2)cc1 | -22.7 | 82.3* | 0.2 | -77.2 | -52.6 | -33.2
C#CCOCCOCCOCCNc1nc(N2CCN(C(=O)CCCCCCCCCCNC(=O)Cn3cc(CCCCCN)nn3)CC2)nc(N2CCN(C(=O)CCCCCCCCCCNC(=O)[C@H]([C@@H](C)CC)n3cc(CCCCN=C(N)N)nn3)CC2)n1 | -7.2 | -73.7 | 10.3 | 74.6* | . | 3.5
C[C@@H]1CN([C@H](C)CO)C(=O)c2cc(-c3cccc(C#N)c3)cnc2O[C@@H]1CN(C)C(=O)c1ccccn1 | . | . | . | . | 2.7 | .
C[C@@H]1CN([C@H](C)CO)C(=O)Cc2cc(NS(=O)(=O)c3cccs3)ccc2O[C@@H]1CN(C)C(=O)Nc1ccc(C(F)(F)F)cc1 | . | . | . | . | 4.1 | .
O=C1CC(c2cccs2)Cc2nc(NC(=O)C3CC3)ncc21 (stereo unspecified) | 45.3* | . | -2.8 | 1.8 | -6.2 | 4.6
Cc1ccc(Cl)c(OCC(=O)Nc2cccnc2)c1 | -2.9 | 101.5* | -15.3 | -100.3 | -23.1 | -48.1
SMILES | EBV LMP1 NFkB | MITF TRPM1 HTS | TWEAK Fn14 block | TRPM1 prom inh | LGR2 inh | TROY signal inh
COc1cccc(C2Nc3ccccc3C(=O)N2c2ccc(F)cc2)c1O (stereo unspecified) | 0.8 | 100.8* | -49.7 | -95.7 | -25.1 | -45.6
Cc1noc(C)c1NC(=O)Nc1ccc2c(c1)C(=O)N([C@H](C)CO)C[C@@H](C)[C@@H](CN(C)C(=O)NC1CCCCC1)O2 | . | . | . | . | 2.7 | .
CC[C@H](CO)Nc1nc(Nc2cccc(Cl)c2)c2ncn(C(C)C)c2n1 | -14.3 | -29.5 | 70.7* | 32.3 | 57.7* | 60.8*
O=C(NNc1ccccc1Br)C(O)(c1cccc(C(F)(F)F)c1)c1cccc(C(F)(F)F)c1 | -4.6 | -21.6 | 72.7* | 18.8 | 21.9 | 57.4*
O=C(C[C@H]1CC[C@H]2[C@@H](COC[C@H](O)CN2CC2CCOCC2)O1)NCC1CC1 | . | . | . | . | -1.6 | .
C[C@@H]1CN([C@H](C)CO)S(=O)(=O)c2ccc(-c3cccc(C#N)c3)cc2O[C@@H]1CN(C)C(=O)C1CC1 | . | . | . | . | -1.0 | .
CNC[C@H]1OCCCC[C@H](C)Oc2ccc(NC(=O)NC3CCCCC3)cc2C(=O)N([C@H](C)CO)C[C@@H]1C | . | . | . | . | 4.3 | .
